# Measured values from PubChem BioAssay AID887 (National Center for Advancing Translational Sciences (NCATS), 2007).
# “And” between values parts separate entries of the source, which are not always exact repeats. Equal values may be shown once. Screen size: about 74,000 compounds; about 1,100 (1.5%) were called active. Another 5% or so got no clear call; they are omitted. The list comes from a sample in which actives are over-represented; it also holds similar structures and randomly drawn compounds. Entries that show only a call come without a potency. Values without a mark were called inactive. Calls come from the whole dose curve; as a rule, active = well fitted inhibition curve with a large enough effect; inconclusive = small, poorly fitted or top-dose-only effect; inactive = no such curve, though single readings can be large or run the other way.
# Biological target: Polyunsaturated fatty acid lipoxygenase ALOX15 (Homo sapiens) (UniProt P16050)
# Sequence (P16050 whole entry, looked up): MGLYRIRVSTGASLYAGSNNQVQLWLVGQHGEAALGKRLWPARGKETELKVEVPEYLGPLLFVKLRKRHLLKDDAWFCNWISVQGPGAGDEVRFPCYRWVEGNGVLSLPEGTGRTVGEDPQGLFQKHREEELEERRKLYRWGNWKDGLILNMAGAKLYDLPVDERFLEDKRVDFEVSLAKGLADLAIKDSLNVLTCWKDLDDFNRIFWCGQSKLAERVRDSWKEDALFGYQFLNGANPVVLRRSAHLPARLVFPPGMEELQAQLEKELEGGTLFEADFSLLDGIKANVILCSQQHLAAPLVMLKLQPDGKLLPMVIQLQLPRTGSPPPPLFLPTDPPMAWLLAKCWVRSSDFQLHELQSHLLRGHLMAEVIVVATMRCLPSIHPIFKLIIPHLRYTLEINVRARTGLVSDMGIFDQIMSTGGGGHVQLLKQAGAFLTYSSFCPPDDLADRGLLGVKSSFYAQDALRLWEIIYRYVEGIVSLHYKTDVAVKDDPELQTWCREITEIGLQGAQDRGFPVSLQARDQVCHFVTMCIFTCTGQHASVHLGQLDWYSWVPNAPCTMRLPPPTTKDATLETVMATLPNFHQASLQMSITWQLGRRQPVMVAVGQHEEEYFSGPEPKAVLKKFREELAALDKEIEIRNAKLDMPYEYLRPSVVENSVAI
# Assay: qHTS Assay for Inhibitors of 15-hLO (15-human lipoxygenase); note: nearly all actives have a fitted effect of over 55% in size
# Conditions: purified 15hLO-1, xylenol orange hydroperoxide absorbance; series mostly up to 57.1 µM
# Outline: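 Hydroperoxide formed from arachidonic acid (50 uM) by purified human 15hLO-1 (40 nM) oxidizes ferrous iron, and the ferric-xylenol orange complex is read at 573 versus 405 nm. Compounds were preincubated 15 min; reaction ran 6 min at room temperature.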
# Potency is the fitted concentration of half-maximal effect.
Structure (SMILES),"activity change, negative = inhibition",Potency
COCCCNC(=O)c1c(F)c(F)c(F)c(F)c1F,inactive,–
C=CCOC(=O)C(C(C)=O)C(NC(=O)OC)c1ccccc1 (stereo not given),13.9% [at 11.4 µM],–
CC/C=C/C/C=C/C/C=C/CCCCCCCC(=O)OCC,–,2.51 µM (active)
CC(C)Cn1c(CCC(=O)O)ccc1-c1cccs1,inactive,–
C=CCn1c(CSc2nc3ccccc3s2)nnc1SCC(=O)NCc1ccco1,inactive,–
O=C(OCc1cc2ccccc2[nH]c1=O)c1cccnc1,inactive,–
COC(=O)CSC1=C(C#N)C(c2ccccc2OC)C(C(=O)OC)C(=O)N1 (stereo not given),-4.29% [at 11.4 µM],–
COc1ccc(OC)c(Nc2nc(-c3ccc(O)c(O)c3)cs2)c1,–,0.126 µM (active)
CSc1sc(C)cc1C1C(C#N)=C(N)N(c2cccnc2)C2=C1C(=O)CCC2 (stereo not given),–,15.8 µM (active)
COc1ccc(/C=C/C(=O)c2ccc(OC)cc2O)cc1,-1.36% [at 11.4 µM],–
Cc1cccc(-n2c(N)c(C(=O)N3CCN(C)CC3)sc2=S)c1,inactive,–
COc1ccc(/C=C/NC(=O)c2ccc(OC)cc2)cc1,-5.84% [at 11.4 µM],–
CC(C)CO/N=C1/C[C@@H](O)[C@@H](O)[C@@H]2[C@@H]3C(=O)N(C[C@@H]4CCCO4)C(=O)[C@H]3CC[C@@H]12,9.84% [at 11.4 µM],–
c1ccc(Oc2ccccc2)cc1,inactive,–
Cc1cccc(C)c1NC(=O)CCCSc1nnc(-c2ccco2)n1-c1ccccc1,inactive,–
CC(=O)OCC(=O)[C@@]1(O)CCC2C3CCC4=CC(=O)CC[C@@]4(C)[C@]3(F)C(O)C[C@]21C (stereo not given in full),inactive,–
COc1ccc(-c2nnc(SC(=O)N3c4ccccc4Sc4ccccc43)o2)cc1,–,3.16 µM (active)
Cc1c(NC(=O)c2cccnc2)c(=O)n(-c2ccccc2)n1C,inactive,–
Cc1ccc2c(c1)C(O)(CC(=O)c1cccnc1)C(=O)N2 (stereo not given),inactive,–
CCOC(=O)N/N=C1/C[C@@H](O)[C@@H](O)[C@@H]2[C@@H]3C(=O)N(CC)C(=O)[C@H]3CC[C@H]12,0.206% [at 11.4 µM],–
Nc1ncn(C2OC(CO)C(O)C2O)c(=O)n1 (stereo not given),inactive,–
CCCNC(=O)OC[C@@H]1O[C@H](c2ccccc2)C=C[C@@H]1Oc1ccc(OC)cc1,6.55% [at 11.4 µM],–
Cc1ccc(S(=O)(=O)C(C#N)c2nc3ccccc3nc2N2CCCC2)cc1C (stereo not given),–,12.6 µM (active)

Structure (SMILES),"activity change, negative = inhibition",Potency
COC(=O)CC1C(C)(C)C(OC(C)=O)C2CC3=C4CC(=O)OC(c5ccoc5)[C@]4(C)CCC3[C@@]1(C)C2=O (stereo not given in full),inactive,–
C=C1C(=O)C23C(O)C1CCC2[C@]12COC3(O)C(O)C1C(C)(C)CC[C@H]2O (stereo not given in full),inactive,–
CN1CCN(c2ccc(NC(=O)COc3ccc(Cl)cc3Cl)cc2)CC1,inactive,–
CO[C@H]1COC(=O)[C@H](Cc2ccccc2)NC(=O)C/C=C\[C@@H](C)[C@H](OC)COC(=O)C/C=C\[C@@H]1C,10.5% [at 11.4 µM],–
O=C1[C@H]2[C@H]3[C@H](O)[C@H](O)C/C(=N/OCc4ccccc4)[C@H]3CC[C@@H]2C(=O)N1Cc1ccccc1,6.17% [at 11.4 µM],–
CC(CCC(=O)O)C1CCC2C3C(O)C[C@@H]4CC(O)CC[C@@]4(C)C3CC[C@@]12C (stereo not given in full),inactive,–
O=C(CSc1nc2[nH]ncc2c(=O)n1-c1ccccc1)N1CCCc2ccccc21,–,15.8 µM (active)
C=C(C)C1CC=C(CO)CC1 (stereo not given),–,12.6 µM (active)
CC(C)C1=CC2=CC[C@@H]3[C@](C)(CO)CCC[C@]3(C)C2CC1 (stereo not given in full),–,1.58 µM (active)
CC1CC[C@@]23CCC4(C)[C@@]5(C)CCC6C(C)(C)C(O)CC[C@@]6(C)C5C=C[C@@]4(OC2=O)C3C1C (stereo not given in full),inactive,–
CCOC(=O)[C@]1(C(/C=C/c2ccco2)NC(=O)OC)CCCC1=O (stereo not given in full),5.21% [at 11.4 µM],–
CC(=O)OCC1OC(C#CCCCc2ccccc2)C=CC1OC(C)=O (stereo not given),-1.12% [at 11.4 µM] and 1.25% [at 11.4 µM],–
CCn1c(SCC(=O)NCC2CCCO2)nc2cc(S(=O)(=O)N3CCCCC3)ccc21 (stereo not given),inactive,–
CCCS(=O)(=O)C(=C1Nc2ccccc2N1)S(=O)(=O)CCC,inactive,–
CC(C)CCNc1nc(N2CCCC2)c2c(c1C#N)CCN(C)C2,inactive,–
CC1(C)C=CC(=O)[C@]2(C)C1CC(=O)[C@]1(C)C2CC[C@@]2(C)C(c3ccoc3)OC(=O)C3OC321 (stereo not given in full),inactive,–
CCOc1ccc2nc(N3CCCN(C(=O)Nc4ccccc4C)CC3)c(C#N)cc2c1,inactive,–
OCCCNC(c1ccccc1)c1ccc(O)cc1 (stereo not given),inactive,–
CO[C@H]1COC(=O)C/C=C\[C@H](C)COC(=O)[C@@H](OCc2ccccc2)/C=C\[C@@H]1C,5.89% [at 11.4 µM],–
CC(C)=CCC/C(C)=C/CO/N=C1/C[C@@H](O)[C@@H](O)[C@@H]2[C@@H]3C(=O)N(C(C)(C)C)C(=O)[C@H]3CC[C@H]12,-9.71% [at 11.4 µM],–
COC(=O)Cc1csc(Nc2c(C)n(C)n(-c3ccccc3)c2=O)n1,inactive,–
Cn1c(=O)n2n(c1=O)[C@H]1[C@H](O)[C@H]3O[C@H]3C(=O)[C@H]1CC2,-1.89% [at 11.4 µM],–
